In PubChem BioAssay (NCATS):
Several values for one entry are separate records, joined by “and”; a condition that tells them apart may be missing. Identical values can stand only once. Inconclusive results are not listed. A call without a number means that no potency is given here. Activity calls are given as the source filed them. Unless noted, calls come from the whole dose curve.

Columns and labels:
[1] = target: Bile acid receptor (Homo sapiens) (UniProt Q96RI1); experiment: qHTS assay for small molecule antagonists of farnesoid X receptor signaling (AID 588526); settings: HEK293T FXR-UAS-bla, beta-lactamase ratio, antagonist mode; series mostly up to 76.7 µM
How it was run: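 Beta-lactamase reporter antagonist mode: HEK293T FXR-UAS-bla cells, titrated compound, CDCA stimulation, 16 h 37 C, CCF4 dye 2 h RT. Data normalized to CDCA 50 uM and DMSO; Hill-fit IC50.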

[2] = target: Glucocorticoid receptor (Homo sapiens) (UniProt P04150); experiment: qHTS assay for small molecule agonists of glucocorticoid receptor signaling (AID 588532; active = well fitted curve in the direction sought with a large enough effect in the signal ratio, with a control signal flat; the % refers to the signal ratio); settings: HeLa MMTV-bla, beta-lactamase ratio, agonist, 18 h; stronger effect = higher value; percent of dexamethasone control, DMSO zero
How it was run: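 Quantitative HTS using CellSensor MMTV-bla HeLa cells in charcoal/dextran-treated serum; compounds tested up to 92 uM. After 18 h at 37 C, CCF4 dye reported reporter induction.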

[3] = target: Glucocorticoid receptor (Homo sapiens) (UniProt P04150); experiment: qHTS assay for small molecule antagonists of glucocorticoid receptor signaling (AID 588533; active = well fitted inhibition curve with a large enough effect in the signal ratio, with a control signal flat, not every such curve was filed as active; the % refers to the signal ratio;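 note: cells stimulated with 2 nM dexamethasone as agonist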); settings: HeLa MMTV-bla, GRE beta-lactamase ratio, antagonist mode, 18 h; series mostly up to 76.8 µM
How it was run: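 Antagonist-mode qHTS: compound titrations added to GRE-bla HeLa cells, then dexamethasone 2 nM final; 18 h, 37 C. CCF4 FRET fluorescence normalized to dexamethasone and DMSO; IC50 from Hill fit.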

[4] = qHTS assay for small molecule antagonists of peroxisome proliferator-activated receptor delta signaling (AID 588535; active = well fitted inhibition curve with a large enough effect in the signal ratio, with a control signal flat, not every such curve was filed as active; the % refers to the signal ratio;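 for max response: cells co-treated with a PPAR-delta agonist as stimulator during compound exposure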); settings: HEK293T PPARd-UAS-bla, beta-lactamase FRET ratio, 18 h; 460 nm channel
How it was run: (§1)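 Antagonist-mode qHTS using GeneBLAzer PPAR-delta-UAS-bla HEK293T cells; compound exposure 18 hrs at 37 C over a titration. Ratiometric CCF4 fluorescence at 460/530 nm; concentration-response points fitted to the Hill equation.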

[5] = target: Peroxisome proliferator-activated receptor delta (Homo sapiens) (UniProt Q03181); experiment: as above; settings: HEK293T PPARd-UAS-bla, beta-lactamase FRET ratio, 18 h; series mostly up to 76.7 µM
How it was run: as §1

[6] = target: Peroxisome proliferator-activated receptor gamma (Homo sapiens) (UniProt P37231); experiment: qHTS assay for small molecule agonists of peroxisome proliferator-activated receptor gamma signaling (AID 588536; active = well fitted curve in the direction sought with a large enough effect in the signal ratio, with a control signal flat, not every such curve was filed as active; the % refers to the signal ratio); settings: HEK293 PPARg-UAS-bla, beta-lactamase ratio, 16 h, percent of rosiglitazone response, DMSO as zero; series mostly up to 76.7 µM
How it was run: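 Beta-lactamase reporter read-out: CCF4 fluorescence (ex 405, em 460/530 nm) after 2 h at RT. HEK293 GeneBLAzer cells were treated for 16 h at 37 C. Hill fits gave EC50 and efficacy versus 2 uM rosiglitazone (100%) and DMSO (0%).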

[7] = target: Vitamin D3 receptor (Homo sapiens) (UniProt P11473); experiment: qHTS assay for small molecule antagonists of vitamin D receptor signaling (AID 588541); settings: HEK293T VDR-UAS-bla, beta-lactamase ratio, antagonist mode; series mostly up to 76.7 µM;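 note: receptor activated by calcitriol during compound treatment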
How it was run: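 Antagonist-mode beta-lactamase reporter assay: HEK293T VDR-UAS-bla cells were exposed to titrated compound alongside 1-alpha,25-dihydroxyvitamin D3 at 3 nM final for 16 h. Values were normalized to the 50 nM agonist control and DMSO basal, with IC50 and efficacy from Hill equation fits.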

[8] = target: Vitamin D3 receptor (Homo sapiens) (UniProt P11473); experiment: qHTS assay for small molecule agonists of vitamin D receptor signaling (AID 588543); settings: HEK293T VDR-UAS-bla, beta-lactamase ratio, 16 h; series mostly up to 76.8 µM
How it was run: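 Reporter cells (HEK293T, VDR-UAS-bla) were seeded in medium with 2% charcoal-stripped serum and incubated 5 h, then compounds in concentration series were added for 16 h at 37 °C. Stimulation was scaled between DMSO basal and 50 nM 1α,25-dihydroxyvitamin D3.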

[9] = qHTS assay for small molecule agonists of retinoid X receptor alpha signaling (AID 588544); settings: HEK293T RXRa-UAS-bla, beta-lactamase reporter, 18 h; 530 nm emission
[10] = target: Retinoic acid receptor RXR-alpha (Homo sapiens) (UniProt P19793); experiment: as above; settings: HEK293T RXRa-UAS-bla, beta-lactamase reporter, 18 h; series mostly up to 76.7 µM
[11] = qHTS assay for small molecule antagonists of retinoid X receptor alpha signaling (AID 588546; active = well fitted inhibition curve with a large enough effect in the signal ratio, with a control signal flat, not every such curve was filed as active; the % refers to the signal ratio;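 note: cells stimulated with 9-cis-retinoic acid as agonist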); settings: HEK293T RXRa-UAS-bla, beta-lactamase ratio, antagonist mode; measured here: W530 green channel, cytotoxicity proxy
How it was run: (§2)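 Beta-lactamase reporter inhibition, read as CCF4 fluorescence ratio (ex 405, em 460/530 nm) after 2 h at RT. HEK293T UAS-bla cells, 2500/well, were stimulated with 9-cis-RA at 500 or 100 nM final alongside test compound for 18 h at 37 C.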

[12] = target: Voltage-gated inwardly rectifying potassium channel KCNH2 (Homo sapiens) (UniProt Q12809); experiment: qHTS Assay for Small Molecule Inhibitors of the Human hERG Channel Activity (AID 588834; active = well fitted inhibition curve with a large enough effect;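 note: top concentration of the series differs between compounds; lower thallium flux fluorescence means stronger hERG block; nearly all actives have a fitted effect of over 50% in size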); settings: U2OS BacMam hERG, FluxOR thallium flux fluorescence; series mostly up to 92.2 µM
How it was run: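 Step 1: BacMam hERG transduction of U2OS, 4 hrs RT. Step 2: overnight 37 °C, plate 2000 cells/well, 4 hr. Step 3: FluxOR load, compound 10 min, stimulate, read fluorescence.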

[13] = qHTS assay for small molecule agonists of the antioxidant response element (ARE) signaling pathway (AID 651741; active = well fitted activation curve with a large enough effect in the signal ratio; the % refers to the signal ratio; note: potency is the fitted concentration of half-maximal effect); settings: HepG2 ARE-bla reporter, beta-lactamase FRET ratio, 16 h; series mostly up to 96 µM
How it was run: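 Agonist activity is measured as ARE-driven beta-lactamase expression in a stable HepG2 reporter line, using 16 h compound treatment at 37 C and a FRET substrate fluorescence readout after 2 h.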

[14] = qHTS assay for small molecule activators of the p53 signaling pathway (AID 651743; active = well fitted activation curve with a large enough effect in the signal ratio, not every such curve was filed as active; the % refers to the signal ratio); settings: HCT-116 p53RE-bla, beta-lactamase FRET ratio, 16 h; stronger effect = higher value
How it was run: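 A beta-lactamase reporter under p53 response element control, stably carried by HCT-116 cells, reported pathway activation. Test compounds were applied for 16 hours at 37 C, and fluorescence was measured 2 hours after adding the B/G FRET substrate.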

[15] = qHTS assay for small molecule activators of the nuclear factor-kappa B (NF-kB) signaling pathway (AID 651749; active = well fitted activation curve with a large enough effect in the signal ratio; the % refers to the signal ratio); settings: NF-kB-bla ME-180 cells, beta-lactamase FRET ratio, 16 h; stronger effect = higher value
How it was run: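 FRET-based beta-lactamase detection in ME-180 cells reports NF-kB response-element-driven transcription following overnight (16 hr) compound treatment.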

[16] = qHTS assay for small molecule disruptors of the mitochondrial membrane potential - 1 hr assay (AID 651754); settings: series mostly up to 92.2 µM; note: nearly all actives have a fitted effect of over 35% in size
How it was run: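 Read-out: dye fluorescence at 490 nm ex/535 nm em (monomers) and 540 nm ex/590 nm em (aggregates) in HepG2 cells. Compound exposure 1 hr at 37C, followed by 30 min dye loading.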

[17] = target: Peroxisome proliferator-activated receptor gamma (Homo sapiens) (UniProt P37231); experiment: qHTS assay for small molecule antagonists of peroxisome proliferator-activated receptor gamma signaling (AID 588537; active = well fitted inhibition curve with a large enough effect in the signal ratio, with a control signal flat, not every such curve was filed as active; the % refers to the signal ratio;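 note: reporter cells co-stimulated with 50 nM rosiglitazone agonist during compound treatment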); settings: HEK293 PPARg-UAS-bla, beta-lactamase ratio, antagonist mode; series mostly up to 76.8 µM
How it was run: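 Cell-based beta-lactamase assay; GW9662 served as the antagonist control. Stimulation used rosiglitazone, final 50 nM, 16 h, 37 C.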

[18] = target: Thyroid hormone receptor beta (Homo sapiens) (UniProt P10828); experiment: qHTS assay for small molecule agonists of thyroid hormone receptor beta signaling (AID 588545); settings: TR-UAS-bla GripTite HEK 293, beta-lactamase ratio, agonist mode, 18 h, percent of T3 response, DMSO as zero; series mostly up to 76.7 µM
How it was run: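 Agonist-mode beta-lactamase reporter assay, HEK 293 cells, 2% charcoal/dextran FBS; cells plated 4 hrs, compound 18 hrs at 37 C, CCF4 2 hrs RT. Normalized to 10 nM T3 (100%) and DMSO (0%); Hill fit gives EC50, efficacy.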

[19] = target: Retinoic acid receptor RXR-alpha (Homo sapiens) (UniProt P19793); experiment: qHTS assay for small molecule antagonists of retinoid X receptor alpha signaling (AID 588546); settings: HEK293T RXRa-UAS-bla, beta-lactamase ratio, antagonist mode;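 note: cells stimulated with 9-cis-retinoic acid as agonist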
How it was run: as §2

[20] = target: Thyroid hormone receptor beta (Homo sapiens) (UniProt P10828); experiment: qHTS assay for small molecule antagonists of thyroid hormone receptor beta signaling (AID 588547; active = well fitted inhibition curve with a large enough effect in the signal ratio, with a control signal flat, not every such curve was filed as active; the % refers to the signal ratio;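 note: cells stimulated with 0.4 nM T3 agonist during compound exposure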); settings: TR-UAS-bla HEK293, beta-lactamase ratio, antagonist mode, 18 h
How it was run: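 Inhibition of T3-driven (0.4nM final) beta-lactamase reporter activity was measured over 0.59 nM to 92 uM compound after 18 h at 37 C. The cells were GripTite HEK293 TR-UAS-bla in charcoal/dextran-stripped serum, with CCF4 ratio read-out and IC50 from Hill fits.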

Sequence of Glucocorticoid receptor (Homo sapiens) (P04150 whole entry, looked up): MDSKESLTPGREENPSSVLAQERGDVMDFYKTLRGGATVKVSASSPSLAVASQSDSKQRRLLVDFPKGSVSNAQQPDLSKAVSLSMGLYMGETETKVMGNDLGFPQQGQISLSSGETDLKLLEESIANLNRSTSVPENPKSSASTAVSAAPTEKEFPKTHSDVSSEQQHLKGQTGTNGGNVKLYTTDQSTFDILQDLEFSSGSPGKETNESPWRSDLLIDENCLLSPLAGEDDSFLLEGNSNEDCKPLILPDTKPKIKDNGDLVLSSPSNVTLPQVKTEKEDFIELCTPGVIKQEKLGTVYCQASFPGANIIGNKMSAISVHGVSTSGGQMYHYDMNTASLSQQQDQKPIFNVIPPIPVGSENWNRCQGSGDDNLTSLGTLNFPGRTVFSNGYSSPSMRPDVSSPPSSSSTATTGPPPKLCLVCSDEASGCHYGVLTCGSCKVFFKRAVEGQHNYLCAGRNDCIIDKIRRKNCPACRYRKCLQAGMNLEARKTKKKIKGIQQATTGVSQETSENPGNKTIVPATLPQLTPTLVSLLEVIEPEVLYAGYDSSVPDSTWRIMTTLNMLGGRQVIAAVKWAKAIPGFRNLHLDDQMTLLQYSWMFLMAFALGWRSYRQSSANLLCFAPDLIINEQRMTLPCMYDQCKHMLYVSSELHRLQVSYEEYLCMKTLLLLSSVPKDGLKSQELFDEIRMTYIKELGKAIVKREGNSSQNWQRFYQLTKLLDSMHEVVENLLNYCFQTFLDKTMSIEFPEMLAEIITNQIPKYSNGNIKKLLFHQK
Sequence of Retinoic acid receptor RXR-alpha (Homo sapiens) (P19793 whole entry, looked up): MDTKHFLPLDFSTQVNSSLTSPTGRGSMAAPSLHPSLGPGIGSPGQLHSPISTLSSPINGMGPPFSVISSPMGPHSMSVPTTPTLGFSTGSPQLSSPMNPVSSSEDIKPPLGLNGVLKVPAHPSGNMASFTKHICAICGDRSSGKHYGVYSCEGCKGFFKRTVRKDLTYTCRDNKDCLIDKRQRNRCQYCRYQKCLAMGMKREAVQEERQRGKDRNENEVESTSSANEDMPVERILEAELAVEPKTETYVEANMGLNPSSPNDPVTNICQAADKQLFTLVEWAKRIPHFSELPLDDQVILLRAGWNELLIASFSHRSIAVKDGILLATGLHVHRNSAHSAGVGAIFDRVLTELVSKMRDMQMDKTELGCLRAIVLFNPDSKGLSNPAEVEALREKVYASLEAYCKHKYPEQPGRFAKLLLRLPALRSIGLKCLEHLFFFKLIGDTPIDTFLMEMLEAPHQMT
Sequence of Vitamin D3 receptor (Homo sapiens) (P11473 whole entry, looked up): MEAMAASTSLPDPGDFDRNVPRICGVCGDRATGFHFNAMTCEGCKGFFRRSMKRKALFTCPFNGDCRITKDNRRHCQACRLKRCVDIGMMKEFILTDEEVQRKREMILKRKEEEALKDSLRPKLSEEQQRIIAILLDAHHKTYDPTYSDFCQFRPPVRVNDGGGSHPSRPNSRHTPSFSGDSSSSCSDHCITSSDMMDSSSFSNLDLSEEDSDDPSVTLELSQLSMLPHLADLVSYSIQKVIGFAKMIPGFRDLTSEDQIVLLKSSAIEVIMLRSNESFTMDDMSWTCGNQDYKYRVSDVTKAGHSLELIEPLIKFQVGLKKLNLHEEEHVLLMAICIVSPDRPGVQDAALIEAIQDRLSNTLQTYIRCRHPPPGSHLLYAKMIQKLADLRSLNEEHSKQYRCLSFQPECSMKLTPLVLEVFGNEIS
Sequence of Peroxisome proliferator-activated receptor gamma (Homo sapiens) (P37231 whole entry, looked up): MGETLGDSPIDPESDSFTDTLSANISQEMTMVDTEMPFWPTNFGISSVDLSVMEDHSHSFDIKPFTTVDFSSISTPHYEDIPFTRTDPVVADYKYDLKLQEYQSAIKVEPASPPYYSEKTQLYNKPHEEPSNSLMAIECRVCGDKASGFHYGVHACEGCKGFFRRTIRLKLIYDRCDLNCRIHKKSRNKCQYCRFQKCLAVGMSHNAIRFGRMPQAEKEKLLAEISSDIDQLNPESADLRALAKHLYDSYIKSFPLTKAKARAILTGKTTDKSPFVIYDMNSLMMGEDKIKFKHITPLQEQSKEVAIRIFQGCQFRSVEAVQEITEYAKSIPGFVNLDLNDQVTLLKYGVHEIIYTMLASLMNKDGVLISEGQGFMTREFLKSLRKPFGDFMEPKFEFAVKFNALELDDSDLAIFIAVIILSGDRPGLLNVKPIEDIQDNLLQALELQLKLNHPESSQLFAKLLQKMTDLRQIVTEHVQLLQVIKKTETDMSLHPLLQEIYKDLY
Sequence of Bile acid receptor (Homo sapiens) (Q96RI1 whole entry, looked up): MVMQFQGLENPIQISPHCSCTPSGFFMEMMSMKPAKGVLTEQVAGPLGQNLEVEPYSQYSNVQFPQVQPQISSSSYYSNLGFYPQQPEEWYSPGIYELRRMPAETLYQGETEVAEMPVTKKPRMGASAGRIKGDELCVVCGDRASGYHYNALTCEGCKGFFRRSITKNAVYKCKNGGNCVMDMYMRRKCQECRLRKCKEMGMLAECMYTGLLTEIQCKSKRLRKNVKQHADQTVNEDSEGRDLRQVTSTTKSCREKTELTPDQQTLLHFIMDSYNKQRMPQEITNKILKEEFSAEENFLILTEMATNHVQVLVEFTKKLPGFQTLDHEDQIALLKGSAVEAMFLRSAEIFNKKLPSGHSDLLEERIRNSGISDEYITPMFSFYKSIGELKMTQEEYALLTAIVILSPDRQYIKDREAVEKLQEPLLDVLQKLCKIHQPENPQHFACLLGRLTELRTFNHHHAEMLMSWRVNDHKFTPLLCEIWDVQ
Sequence of Thyroid hormone receptor beta (Homo sapiens) (P10828 whole entry, looked up): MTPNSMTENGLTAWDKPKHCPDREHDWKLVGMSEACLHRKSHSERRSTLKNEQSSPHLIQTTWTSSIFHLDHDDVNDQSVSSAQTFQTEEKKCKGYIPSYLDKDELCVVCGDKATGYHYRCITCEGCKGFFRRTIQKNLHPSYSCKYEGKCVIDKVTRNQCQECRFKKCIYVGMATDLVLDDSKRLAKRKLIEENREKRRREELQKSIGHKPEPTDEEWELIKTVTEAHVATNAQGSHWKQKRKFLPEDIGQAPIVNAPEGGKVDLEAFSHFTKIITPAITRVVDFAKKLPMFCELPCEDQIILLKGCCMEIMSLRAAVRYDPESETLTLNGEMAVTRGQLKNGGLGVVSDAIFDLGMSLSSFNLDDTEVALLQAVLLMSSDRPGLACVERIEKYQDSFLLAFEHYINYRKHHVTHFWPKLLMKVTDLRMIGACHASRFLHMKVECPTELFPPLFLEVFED
Sequence of Peroxisome proliferator-activated receptor delta (Homo sapiens) (Q03181 whole entry, looked up): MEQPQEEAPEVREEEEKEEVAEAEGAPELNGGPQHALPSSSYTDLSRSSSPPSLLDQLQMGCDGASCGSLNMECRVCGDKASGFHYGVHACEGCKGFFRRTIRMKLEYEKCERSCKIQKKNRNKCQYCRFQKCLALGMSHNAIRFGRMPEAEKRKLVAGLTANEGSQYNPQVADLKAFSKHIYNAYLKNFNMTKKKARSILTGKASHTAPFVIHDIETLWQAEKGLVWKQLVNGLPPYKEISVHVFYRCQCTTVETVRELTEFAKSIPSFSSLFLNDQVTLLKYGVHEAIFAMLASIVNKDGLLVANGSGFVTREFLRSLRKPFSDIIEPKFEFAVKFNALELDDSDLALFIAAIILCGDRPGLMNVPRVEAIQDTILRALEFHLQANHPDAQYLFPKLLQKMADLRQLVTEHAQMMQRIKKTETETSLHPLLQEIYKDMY
Sequence of Voltage-gated inwardly rectifying potassium channel KCNH2 (Homo sapiens) (Q12809 whole entry, looked up): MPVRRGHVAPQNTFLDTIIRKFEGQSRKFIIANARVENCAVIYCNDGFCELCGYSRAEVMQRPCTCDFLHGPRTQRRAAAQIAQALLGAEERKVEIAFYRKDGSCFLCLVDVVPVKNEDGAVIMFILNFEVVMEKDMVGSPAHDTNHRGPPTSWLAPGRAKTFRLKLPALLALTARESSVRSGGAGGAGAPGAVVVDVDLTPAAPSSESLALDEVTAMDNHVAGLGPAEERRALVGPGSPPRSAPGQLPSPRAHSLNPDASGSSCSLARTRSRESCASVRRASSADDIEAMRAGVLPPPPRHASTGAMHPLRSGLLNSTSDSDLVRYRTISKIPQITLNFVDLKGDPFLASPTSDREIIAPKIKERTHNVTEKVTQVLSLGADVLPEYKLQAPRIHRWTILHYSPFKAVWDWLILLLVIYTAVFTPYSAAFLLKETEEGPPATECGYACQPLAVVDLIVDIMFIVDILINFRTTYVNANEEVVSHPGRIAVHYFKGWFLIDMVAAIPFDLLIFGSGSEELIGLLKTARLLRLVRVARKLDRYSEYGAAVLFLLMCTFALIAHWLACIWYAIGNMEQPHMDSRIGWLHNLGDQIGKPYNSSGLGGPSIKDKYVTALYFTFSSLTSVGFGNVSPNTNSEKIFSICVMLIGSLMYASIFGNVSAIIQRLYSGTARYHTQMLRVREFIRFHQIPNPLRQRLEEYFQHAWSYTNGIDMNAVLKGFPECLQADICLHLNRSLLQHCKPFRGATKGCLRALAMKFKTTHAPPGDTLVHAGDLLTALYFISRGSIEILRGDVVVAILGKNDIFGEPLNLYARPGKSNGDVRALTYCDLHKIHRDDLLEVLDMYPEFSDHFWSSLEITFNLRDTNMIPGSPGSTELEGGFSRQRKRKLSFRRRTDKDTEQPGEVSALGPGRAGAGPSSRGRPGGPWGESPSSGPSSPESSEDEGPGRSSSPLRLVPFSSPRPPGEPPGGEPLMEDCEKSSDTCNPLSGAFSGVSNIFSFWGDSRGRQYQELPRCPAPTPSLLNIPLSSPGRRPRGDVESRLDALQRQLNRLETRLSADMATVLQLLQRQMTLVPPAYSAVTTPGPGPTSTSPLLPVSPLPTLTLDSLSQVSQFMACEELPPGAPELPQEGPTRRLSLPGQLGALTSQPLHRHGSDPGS

Row | SMILES | outcome [1] | activation [2] | outcome [3] | max response [4] | Potency [5] | outcome [6] | outcome [7] | outcome [8] | max response [9] | outcome [10] | max response [11] | Potency [12] | Potency [13] | activation [14] | activation [15] | Potency [16] | outcome [17] | outcome [18] | max response [19] | activity change % (negative = inhibition) [20]
1 | CCCCC(CC)COC(=O)CCCCC(=O)OCC(CC)CCCC (stereo unspecified) | inactive | 0.342% (inactive) and 3.17% (inactive) | inactive | -4.31% and 35.2% | inactive | inactive | inactive | inactive | -13% and -12.5% | inactive | -3.16% and -14.9% | inactive | inactive | -0.514% (inactive) and -0.3% (inactive) | 0.278% (inactive) and -0.188% (inactive) | inactive |  |  |  | 
2 | NC(=S)NNC(N)=S | inactive | -4.1% (inactive) and -4.08% (inactive) | inactive | -7.61% and 32% |  | inactive |  |  | -14.7% and -3.73% | inactive | -7.09% | inactive | inactive | 1.05% (inactive) and -1.18% (inactive) | -0.0609% (inactive) and -1.04% (inactive) | inactive | inactive | inactive | -19.9% (inactive) | -0.459% (inactive) and 12.6% (inactive)
3 | CC(=O)OC(C)C | inactive | 0.131% (inactive) | inactive | -28.9% | inactive | inactive |  | inactive | 0.6% | inactive | 7.8% | inactive | inactive | -0.528% (inactive) |  | inactive |  | inactive | 7.02% (inactive) | 7.16% (inactive)
4 | Cc1ccc(C)o1 | inactive | -6.27% (inactive) | inactive | -8.16% | inactive | inactive | inactive |  | 16.3% | inactive | 5.87% | inactive | inactive | -6.1% (inactive) |  | inactive |  | inactive | -4.44% (inactive) | -3.98% (inactive)
5 | N#Cc1ccccc1 | inactive | 4.79% (inactive) | inactive | -16.3% |  | inactive | inactive | inactive | -9.04% | inactive | 0.37% | inactive | inactive | -1.56% (inactive) | 0.786% (inactive) |  | inactive | inactive | 1.5% (inactive) | 1.08% (inactive)
6 | Cc1ccc(C#N)cc1 | inactive | -8.98% (inactive) | inactive | -7.41% | inactive | inactive | inactive |  | 3.27% | inactive | -3.82% | inactive |  |  | 0.0681% (inactive) |  | inactive | inactive | 0.597% (inactive) | 4.16% (inactive)
7 | Cc1ccc(C)c(N)c1 | inactive | -8.67% (inactive) | inactive | 30.9% | inactive | inactive |  | inactive | 7.96% | inactive | -10.5% | inactive | inactive | -2.64% (inactive) | 0.0574% (inactive) | inactive |  | inactive | 21.7% (inactive) | -4.28% (inactive)
8 | CCC(C)(C)C(=O)O | inactive | -7.32% (inactive) | inactive | -22.2% | inactive | inactive | inactive | inactive | -9.68% | inactive | -3.08% |  | inactive | 0.0165% (inactive) | -0.114% (inactive) | inactive | inactive |  |  | -3.87% (inactive)
9 | Nc1nc(-c2ccccc2)cs1 | inactive | 1.27% (inactive) | inactive | -2.19% | inactive | inactive | inactive |  | -6.18% | inactive | 7.15% | inactive | 37.6 µM (active) |  | 0.279% (inactive) | inactive |  |  | -5.77% (inactive) | 
10 | O=[N+]([O-])c1ccc(NCCO)c(OCCO)c1 | inactive | 5.48% (inactive) | inactive | 15.8% |  | inactive | inactive | inactive | 4.58% | inactive | -6.21% | inactive |  | -3% (inactive) |  |  |  | inactive |  | -13.2% (inactive)
11 | N#CC1(O)CCCCC1 | inactive | 0.0169% (inactive) | inactive | 12% | inactive | inactive | inactive |  | 4.69% | inactive | -4.06% | inactive | inactive | 0.526% (inactive) | -2.59% (inactive) | inactive |  | inactive | 2.71% (inactive) | -16% (inactive)
12 | Cc1cccc([N+](=O)[O-])c1C(=O)O | inactive | 4.26% (inactive) | inactive | 7.62% | inactive | inactive |  | inactive | -20.5% | inactive | -4.5% | inactive | inactive | -3.44% (inactive) |  | inactive | inactive | inactive | -0.976% (inactive) | 13.9% (inactive)
